Assay [1] is described as follows: inhibitors of TNFa-induced NFkB p65 translocation, primary screen, imaging, HUVEC, MLSMR starter and 10KST1 sets (AID 438;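 active means inhibition above 20% together with a positive visual image hit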;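 further: compound added about 3h40 before a 20 min TNFalpha stimulation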;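 on inhibition: signal is the nuclear over cytoplasmic p65 intensity ratio per well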). Particulars: HUVEC TNFa-induced p65 nuclear translocation; cell count: measured here: nuclei count (cytotoxicity indicator), at 2.08 µM; inhibition: at 2 µM, stronger effect = higher value, 0% TNFa-plus-vehicle, 100% no-TNFa wells.
Assay [2] can be described thus: inhibitors of mutant huntingtin aggregation, primary screen, imaging, exon1htt(103Q)mCFP cells, high-content imaging (AID 483;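 active means visual image review flags a hit and inhibition of aggregation exceeds 20%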;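 further: compound exposure lasted 3 days before fixation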;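 on nuclei count: percent of the per-plate median nuclei count of sample wells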). Particulars: exon1htt(103Q)mCFP cell line, aggregate imaging, at 2 µM; inhibition of aggregation: stronger effect = higher value; nuclei count: measured here: cell count, toxicity.
A short description of assay [3]: inhibitors of E-selectin induction by TNFa, primary screen, imaging, HUVEC, immunofluorescence, MLSMR starter and 10KST1 sets (AID 487;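 active means visually confirmed hit in the image check and inhibition above 20%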;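 on inhibition: signal is fraction of cell area covered by stained E-selectin grains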;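 on nuclei count: 100% = median nuclei count of all wells on the same plate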). To be noted: HUVEC TNFalpha-induced E-selectin immunofluorescence imaging, at 2 µM; inhibition: stronger effect = higher value; nuclei count: measured here: cell number, toxicity.
The target of assay [4] is Voltage-gated potassium channel subunit beta-2 (Rattus norvegicus) (UniProt P62483). The assay can be described thus: KvBeta enzyme negative modulators, primary screen, biochemical, NADPH fluorescence (AID 622).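 Further: slope of raw intensity against log time taken from 70 to 1610 s.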 Particulars: recombinant KvBeta, 4-cyanobenzaldehyde reduction, at 10 µM, stronger effect = higher value.
Chain of Voltage-gated potassium channel subunit beta-2 (Rattus norvegicus) (P62483 whole entry, looked up): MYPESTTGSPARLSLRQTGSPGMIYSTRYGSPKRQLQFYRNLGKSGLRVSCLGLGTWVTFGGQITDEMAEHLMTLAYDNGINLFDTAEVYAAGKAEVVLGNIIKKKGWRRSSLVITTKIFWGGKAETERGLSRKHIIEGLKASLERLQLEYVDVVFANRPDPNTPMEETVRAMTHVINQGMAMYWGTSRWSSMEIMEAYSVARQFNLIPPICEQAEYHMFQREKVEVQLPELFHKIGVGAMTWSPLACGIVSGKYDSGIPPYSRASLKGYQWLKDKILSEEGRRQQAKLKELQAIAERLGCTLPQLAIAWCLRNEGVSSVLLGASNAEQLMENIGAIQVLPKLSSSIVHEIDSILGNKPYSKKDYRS
The target is the same in assay [5]. In words: KvBeta positive modulators, primary screen, biochemical, NADPH fluorescence (AID 623;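 active means NADPH fluorescence slope more negative than the mean of all samples by about 3 SD, 99.7% confidence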;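 further: fluorescence intensity change per second fitted from 20 to 320 s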). To be noted: Recombinant KvBeta, NADPH fluorescence decrease slope, 10 min; at 10 µM; stronger effect = lower value.
Assay [6] concerns the target Alpha-2C adrenergic receptor (Homo sapiens) (UniProt P18825). The assay can be described thus: modulators of alpha2C/GIRK thallium flux, primary screen, cell-based, HEK293 alpha2C/GIRK1/2 (AID 624;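 active means fluorescence slope after compound addition differing from the mean of all screened samples at 99.7% confidence, in either direction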;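 further: slope of fluorescence ratio to pre-addition baseline per second over 15 to 24 s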). Particulars: thallium flux BTC fluorescence, at 10 µM, actives lie on both sides.
Assay [7] can be described thus: inhibitors of Sendai virus-induced IRF3 signaling, primary screen, TLR/RLR signaling modifier project, cell-based, Sendai virus stimulus, luciferase, 10K MLSCN set (AID 602276;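 active means inhibition at or above 50% at 10 µM; inactive means inhibition below 50%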;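 further: firefly luciferase from ISG56 promoter only with Renilla not read in this screen; 0% = Sendai virus plus DMSO and 100% = medium plus DMSO without virus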). To be noted: HEK293 RL24 IRF3 luciferase reporter, at 10 µM, stronger effect = higher value. (Reporter assays use an easily measured gene product as a stand-in for the process of interest.)
Assay [8] in a line: inhibitors of poly I:C-induced TLR3 signaling, primary screen, cell-based, poly I:C stimulus, luciferase, 10K MLSCN set (AID 602277;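 active means inhibition of the reporter signal at or above 50%; inactive means inhibition below 50%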). To be noted: HEK293-TLR3 RL24 IRF3 luciferase reporter, at 10 µM, stronger effect = higher value.

Calls of active or inactive are those of the source.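 How the source made its calls, unless noted: active means fluorescence slope higher than the sample average by over 3 SD (cut at about -0.22 in these data, passing the limit was not always enough); inactive means the rest.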

Chain of Alpha-2C adrenergic receptor (Homo sapiens) (P18825 whole entry, looked up): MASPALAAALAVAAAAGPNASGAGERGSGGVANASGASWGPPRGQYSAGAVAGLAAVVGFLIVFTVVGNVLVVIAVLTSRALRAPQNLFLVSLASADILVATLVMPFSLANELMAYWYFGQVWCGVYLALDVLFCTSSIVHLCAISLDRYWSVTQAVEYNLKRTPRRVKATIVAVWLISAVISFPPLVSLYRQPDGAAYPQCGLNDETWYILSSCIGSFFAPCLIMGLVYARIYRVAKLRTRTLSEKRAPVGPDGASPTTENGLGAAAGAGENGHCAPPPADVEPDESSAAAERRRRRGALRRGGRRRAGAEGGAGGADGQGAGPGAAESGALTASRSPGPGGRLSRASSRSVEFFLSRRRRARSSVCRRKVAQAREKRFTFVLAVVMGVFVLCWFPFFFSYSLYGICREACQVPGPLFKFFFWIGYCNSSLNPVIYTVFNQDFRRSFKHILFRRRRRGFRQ

As a reminder, the inhibition is the drop in the measured response relative to a control, in per cent. Take `Cc1ccc(S(=O)(=O)N2CCC(C(=O)NCCN3CCCCCC3)CC2)cc1`: the cell count in assay [1] is 768. In addition, the inhibition in assay [1] was -9.5% (inactive); in assay [3] it was -87.4% (inactive); in assay [7] it was 11.2% (inactive); in assay [8], 32.9% (inactive). The inhibition of aggregation in assay [2] is -2.1% (inactive). For the same molecule, the results for the nuclei count in assay [2] and in assay [3] were 102% and 110%, respectively. Further, the fluorescence slope in assay [4] was -0.456 (inactive). In assay [5], the NADPH fluorescence slope was -6.3e-05 (inactive). In addition, in assay [6], the slope was 0.00469 (inactive).

On to `C=CCn1c(N)c(C(=O)NCCC2=CCCCC2)sc1=S`, for which the cell count in assay [1] was determined as 450. Besides, the inhibition in assay [1] was 6.6% (inactive); in assay [3] it was 4% (inactive); in assay [7], 0.338% (inactive); in assay [8] it was -64.6% (inactive). Also, the inhibition of aggregation in assay [2] is -12.8% (inactive). The results for the nuclei count in assay [2] and in assay [3] were 104% and 116%, respectively. Further, the fluorescence slope in assay [4] was -0.626 (inactive). In addition, in assay [5], the NADPH fluorescence slope is -1.2e-05 (inactive). In addition, in assay [6], the slope is 0.00668 (inactive).

In the case of `CC1CCCCC1NC(=O)CCCc1nc2ccccc2c(=O)[nH]1` (centres undefined), the cell count in assay [1] came to 364. Also, the inhibition was -2.1% (inactive) in assay [1], -11.1% (inactive) in assay [3], 7.71% (inactive) in assay [7] and 17.2% (inactive) in assay [8]. In addition, the inhibition of aggregation in assay [2] was 5.3% (inactive). Besides, the nuclei count was 87.7% in assay [2] and 79.6% in assay [3]. For the same molecule, the fluorescence slope in assay [4] was -0.618 (inactive). Further, in assay [5], the NADPH fluorescence slope was -2.3e-05 (inactive). The slope in assay [6] is 0.00379 (inactive).

Take `CC1=C(C(=O)Nc2ccccc2)C(c2cccs2)C(C#N)=C(SCC#N)N1` (centres undefined): the cell count in assay [1] was determined as 713. Moreover, the inhibition in assay [1] was -16.4% (inactive); in assay [3], 34.7% (inactive); in assay [7], -25.9% (inactive); in assay [8], -5.98% (inactive). The inhibition of aggregation in assay [2] is 27.1% (inactive). Further, the nuclei count in assay [2] was determined as 77.7%; in assay [3] it was 99.1%. Moreover, in assay [4], the fluorescence slope is -0.525 (inactive). In assay [5], the NADPH fluorescence slope was -6.3e-05 (inactive). Also, in assay [6], the slope is 0.00547 (inactive).

Regarding `Cc1cc(Nc2ccc(C(=O)O)cc2)n2nc(C)nc2n1`, in assay [1], the cell count was found to be 822. The inhibition in assay [1] is 3.9% (inactive); in assay [3] it was -13.7% (inactive); in assay [7] it was 7.19% (inactive); in assay [8] it was 21% (inactive). The inhibition of aggregation in assay [2] was 9.8% (inactive). For the same molecule, the nuclei count in assay [2] was determined as 109%; in assay [3], 106%. Further, the fluorescence slope in assay [4] was -0.543 (inactive). Besides, the NADPH fluorescence slope in assay [5] is -1.5e-05 (inactive). Besides, the slope in assay [6] was 0.00685 (inactive).

Turning to `CCOC(=O)C(NC(=O)OC(C)C)(Nc1nccs1)C(F)(F)F` (centres undefined), the cell count in assay [1] was 636. Also, the inhibition in assay [1] was 10.6% (inactive); in assay [3], 22.7% (inactive); in assay [7] it was 8.51% (inactive); in assay [8] it was 27.8% (inactive). For the same molecule, in assay [2], the inhibition of aggregation was -13.3% (inactive). The nuclei count turned out to be 98.7% in assay [2] and 108% in assay [3]. Moreover, the fluorescence slope in assay [4] was -0.608 (inactive). In addition, the NADPH fluorescence slope in assay [5] was -5.2e-07 (inactive). Besides, the slope in assay [6] was 0.00583 (inactive).

Turning to `CC(=O)c1ccc(NC2OC(C)C(O)C(O)C2O)cc1` (centres undefined), the cell count in assay [1] stood at 329. The inhibition in assay [1] was 4.3% (inactive); in assay [3] it was -90% (inactive); in assay [7], -11.5% (inactive); in assay [8] it was -11.5% (inactive). For the same molecule, the inhibition of aggregation in assay [2] was -0.6% (inactive). The figures for the nuclei count in assay [2] and in assay [3] were 93.8% and 103%, respectively. Besides, in assay [4], the fluorescence slope was -0.382 (inactive). For the same molecule, the NADPH fluorescence slope in assay [5] is -8.6e-06 (inactive). In addition, the slope in assay [6] is 0.00391 (inactive).

Consider `Cc1ccc2c(c1)C(O)(CC(=O)c1ccc3c(c1)OCO3)C(=O)N2` (centres undefined), for which the cell count in assay [1] was determined as 671. The inhibition in assay [1] is 9.5% (inactive); in assay [3], 16.8% (inactive); in assay [7], 0.102% (inactive); in assay [8] it was 23% (inactive). For the same molecule, in assay [2], the inhibition of aggregation is -46.3% (inactive). Further, the nuclei count in assay [2] was determined as 93.9%; in assay [3] it was 93.3%. Also, the fluorescence slope in assay [4] is -0.511 (inactive). Moreover, the NADPH fluorescence slope in assay [5] is -5e-05 (inactive). In addition, the slope in assay [6] is 0.00523 (inactive).

In the case of `Cc1nnc(SCC(=O)N(C(C)C)C(C)C)nc1C`, the cell count in assay [1] turned out to be 430. For the same molecule, the inhibition is 7% (inactive) in assay [1], -106% (inactive) in assay [3], 6.7% (inactive) in assay [7] and 8.25% (inactive) in assay [8]. Moreover, the inhibition of aggregation in assay [2] is -8.2% (inactive). The nuclei count was found to be 101% in assay [2] and 115% in assay [3]. Further, the fluorescence slope in assay [4] was -0.599 (inactive). The NADPH fluorescence slope in assay [5] was -3.9e-05 (inactive). Besides, the slope in assay [6] is 0.00322 (inactive).

On to `c1ccc(CC2CCN(c3nc4ccccc4n4nnnc34)CC2)cc1`, for which, in assay [1], the cell count came to 373. For the same molecule, the inhibition in assay [1] was -13.8% (inactive); in assay [3] it was -63.7% (inactive); in assay [7], 7.26% (inactive); in assay [8], 13.6% (inactive). In addition, the inhibition of aggregation in assay [2] is -7.8% (inactive). The nuclei count in assay [2] was determined as 102%; in assay [3] it was 114%. The fluorescence slope in assay [4] was -0.312 (inactive). Besides, the NADPH fluorescence slope in assay [5] was -3.7e-05 (inactive). Also, the slope in assay [6] is 0.00583 (inactive).

Take `COc1ccccc1CNC(=O)C1CCC(CNc2c(N3CCOCC3)c(=O)c2=O)CC1` (centres undefined): in assay [1], the cell count was found to be 739. The inhibition is -14.6% (inactive) in assay [1], -1.3% (inactive) in assay [3], 1.39% (inactive) in assay [7] and 17.5% (inactive) in assay [8]. Moreover, in assay [2], the inhibition of aggregation was 22.5% (inactive). Moreover, the nuclei count is 105% in assay [2] and 122% in assay [3]. Besides, the fluorescence slope in assay [4] was -0.592 (inactive). Besides, the NADPH fluorescence slope in assay [5] is -3e-05 (inactive). Also, the slope in assay [6] is 0.00599 (inactive).

On to `CC1(c2ccc(Cl)cc2)NC(=O)N(CC(=O)NC(=O)NCc2ccco2)C1=O` (centres undefined), for which the cell count in assay [1] is 482. Besides, the inhibition in assay [1] was 2.9% (inactive); in assay [3] it was -48.5% (inactive); in assay [7] it was 14.9% (inactive); in assay [8] it was 18.4% (inactive). Also, the inhibition of aggregation in assay [2] was -25.8% (inactive). Moreover, the figures for the nuclei count in assay [2] and in assay [3] were 102% and 110%, respectively. For the same molecule, the fluorescence slope in assay [4] is -0.399 (inactive). In addition, the NADPH fluorescence slope in assay [5] is -4.4e-05 (inactive). Further, in assay [6], the slope was 0.00253 (inactive).

For the molecule `CCC(=O)Nc1ccc(Cl)c(NC(=O)C(C)C)c1`, in assay [1], the cell count was determined as 410. Moreover, the inhibition in assay [1] was 0.3% (inactive); in assay [3], -111% (inactive); in assay [7] it was 5.28% (inactive); in assay [8], 25.2% (inactive). In assay [2], the inhibition of aggregation was -10.3% (inactive). For the same molecule, the nuclei count in assay [2] came out at 105%; in assay [3], 81.5%. In assay [4], the fluorescence slope was -0.47 (inactive). Further, the NADPH fluorescence slope in assay [5] is -3.3e-05 (inactive). Also, the slope in assay [6] was 0.00567 (inactive).

For the molecule `COc1ccccc1Nc1nc(N)nc(-c2cc3ccccc3o2)n1`, the cell count in assay [1] came to 153. Also, the inhibition in assay [1] is 1.2% (inactive); in assay [3], 25.7% (inactive); in assay [7], -39.9% (inactive); in assay [8] it was -99.9% (inactive). Also, the inhibition of aggregation in assay [2] was -7.1% (inactive). Besides, the figures for the nuclei count in assay [2] and in assay [3] were 89.1% and 85.7%, respectively. For the same molecule, the fluorescence slope in assay [4] was -0.332 (inactive). In assay [5], the NADPH fluorescence slope was -3.9e-05 (inactive). In assay [6], the slope was 0.00555 (inactive).

(Values after PubChem BioAssay.)
